# Experimental data taken from the supplement of paper PMC10338343.
# ± gives the standard deviation.
# What was measured:
# [1] = system: MILI (PIWIL2) piRISC loaded with L1MC piRNA (26 nt); test: pre-steady-state target cleavage rate (min^-1); guide: L1MC piRNA 5'p-UAACUAAAUACUAUGCAAGCUGUAGG; higher = faster piRNA-guided slicing of the target;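 note: 1 nM active piRISC with 0.1 nM target library at 33 °C single turnover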
# Outline: (§1)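 A burst-and-steady-state fit was used to obtain the pre-steady-state cleavage rate. The input data were sequencing reads of uncleaved targets, normalised to depth and to weakly complementary targets, from a […] transcribed, DNA-blocked target RNA library mixed with 1 nM active affinity-purified piRISC holding one synthetic guide, with or without 500 nM GTSF1 partner protein, in HEPES–potassium acetate buffer at 33 °C for 0–8 or 0–960 min. Three trials were pooled and k3 was capped at 0.0001 min^-1.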
# [2] = system: EfPiwi piRISC loaded with L1MC piRNA (26 nt); test: pre-steady-state target cleavage rate (min^-1); auxiliary factor: 500 nM Ephydatia muelleri Gtsf1; guide: L1MC piRNA 5'p-UAACUAAAUACUAUGCAAGCUGUAGG; MIWI and MILI are mouse PIWI proteins and EfPiwi is from a freshwater sponge; tags in brackets are library labels; higher = faster piRNA-guided slicing of the target
# Outline: as §1
# [3] = auxiliary factor: 500 nM mouse GTSF1
# [4] = auxiliary factor: none (no GTSF1)
Sequence,"pre-steady-state target cleavage rate [1, 3]",pre-steady-state target cleavage rate [2],"pre-steady-state target cleavage rate [1, 4]"
UCCUGCUACACCUUGCAUAGUAUUUUGUUA,0.1 ± 0.032,0.00317 ± 0.0023,
UCCUGCUACAGCUUGCAUACUAUUUAGAUA,0.0214 ± 0.0094,0.00382 ± 0.002,
UCCUGGAUGUCGAAGGAAAGUAUUUAGUUA,,< 0.0001,< 0.0001
UCCUCCUACAGCUUGCAUAGUAUUAGUUA,0.273 ± 0.024,0.00402 ± 0.0027,
UCCUGCUACAGCUUGGAUAGUAUUUAGAAA,0.0121 ± 0.0049,0.00242 ± 0.0021,
UCCUGCAUCAGCUUGCAUAGUAUUUAGAAA,0.127 ± 0.022,0.00393 ± 0.0017,
UCCUGCUAGAGCUUGCAUAGUAUUUUCAAA,0.0124 ± 0.0058,0.00315 ± 0.0025,
UCCUGCUACAGCUUGCAUAGUAUUAACAAA,0.0401 ± 0.011,0.00321 ± 0.0023,
UCCUGCUACAGCUUGCAUAGUAUUAACUUA,0.0306 ± 0.0076,0.00397 ± 0.0027,
UCCUGGAACAGCUUGCAUAGUAUUAAGUAA,0.0909 ± 0.024,0.00572 ± 0.0023,
UCCUCCUACAGCUUGCAUAGUAAUUAGAAA,0.127 ± 0.032,0.00474 ± 0.0026,
UCCUGCAACAGCUUGCAUAGUAUUUUGUUA,0.179 ± 0.023,0.00469 ± 0.0013,
UCCUCCUACAGCUUGCAUAGAUUUAGUUA,0.00908 ± 0.0047,0.00442 ± 0.0029,
UCCUCCUACAGCUUGCAUACUAUUUACUUA,0.0688 ± 0.016,0.00621 ± 0.0047,
UCCUGGAUCAGCAUCCAUAGUAUUUAGUUA,0.103 ± 0.022,0.00269 ± 0.0023,
UCCUCCUACAGCAUGCAUAGUAUUUAGAAA,0.211 ± 0.03,0.00473 ± 0.002,
UCCUCCUACAGCUUGCAUACUAUUUUGUUA,0.0272 ± 0.0077,0.00468 ± 0.0034,
UCCUGCUACAGCUUGCAUAGUUUAUAGUUA,0.0528 ± 0.017,0.00312 ± 0.0027,
UCCUGGAUCAGCUUGCAUAGUAUUUUCAUA,0.0451 ± 0.011,0.00263 ± 0.0022,
UCCUCCUACAGCUUGCAAAGUAUUUUCAAA,0.0849 ± 0.023,0.00286 ± 0.0028,
UCCUCCUACAGCUUGCAUAGUAUUUGUUA,0.203 ± 0.04,0.00561 ± 0.0026,
UCCUCCUAGAGCUUGCAUAGUAUUUACAAA,0.0915 ± 0.027,0.00252 ± 0.0019,
UCCUCCUACAGCUAGCAUAGUAUUUAGAUA,0.144 ± 0.025,0.00495 ± 0.0024,
UCCUGGAACAGCAAGCAUAGUAUUUAGAAA,0.162 ± 0.025,0.00309 ± 0.002,
UCCUCCUACAGCUUGCAUACUAAUUAGUUA,0.0267 ± 0.0069,0.00358 ± 0.0017,
UCCUGCUACAGCUUGCAUAGUAUUUAGGUA,0.143 ± 0.034,0.00342 ± 0.0016,
UCCUGCUACAGCUUGCAUAGUAAAAAGUAA,0.0283 ± 0.0099,0.00322 ± 0.0027,
UCCUGGAUGUGCUUGCAUAGUAUUUAUUA,0.00911 ± 0.0051,0.00271 ± 0.0022,

Sequence,"pre-steady-state target cleavage rate [1, 3]",pre-steady-state target cleavage rate [2],"pre-steady-state target cleavage rate [1, 4]"
UCCUCCUAGAGCUUGCAUAGUUUUUAGUUA,0.0719 ± 0.011,0.00428 ± 0.0017,
UCCUGGAACAGCUUGCAUAGUUAUUAGUAA,0.0204 ± 0.0084,0.00454 ± 0.0037,
UCCUCCUACAGCUUGCAUAGUAAUUUCAAA,0.182 ± 0.038,0.00321 ± 0.0026,
UCCUGGAACAGCUUGCAUAGUAUUUAGAAA,0.0838 ± 0.015,0.00395 ± 0.0012,
UCCUGCUACAGCUUGCAUAGUUUUUAGAUA,0.0373 ± 0.011,0.00319 ± 0.0018,
UCCUGGAUGUGCUUGCAUAGUAUUUAGAAA,0.0532 ± 0.013,0.00293 ± 0.0018,
UCCUGGAUCAGCUUGCAUAGUAUUAAGAAA,0.0751 ± 0.02,0.00459 ± 0.0022,
UCCUGCUACAGCUUGCAUAGUAUUAAGUAA,0.172 ± 0.042,0.00315 ± 0.0016,
UCCUCCUACAGGAUGCAUAGUAUUUUCAAA,0.0564 ± 0.017,0.00259 ± 0.0025,
UCCUCGUACAGCUUGCAUAGUAUUUUCAAA,0.0759 ± 0.02,0.0038 ± 0.0029,
UCCUGGAAGAGCUUGCAUAGUAUUUAGAAA,0.109 ± 0.025,0.00533 ± 0.002,
UCCUGCUACAGCUUGCAUAGAAUUUUGUUA,0.06 ± 0.013,0.00457 ± 0.0019,
UCCUGGUACAGCUUGCAUAGUAUUUUGAAA,0.06 ± 0.022,0.00282 ± 0.0028,
UCCUGGAACUGCUUGCAUAGUAUUUUGUUA,0.101 ± 0.017,0.00426 ± 0.0026,
UCCUGCUACAGCUUGCAUACUAUUAAGUUA,0.0719 ± 0.018,0.00453 ± 0.0019,
UCCUGGUACAGCUUGCAAAGUAUUUAGAAA,0.0181 ± 0.0094,0.00656 ± 0.0038,
UCCUCCUACAGCUUGCAUAGUAAUUAGUAA,0.141 ± 0.021,0.0063 ± 0.0029,
UCCUCCUACAGCUUGCAUAGUAUUUAGUGA,0.186 ± 0.034,0.00553 ± 0.0017,
UCCUGGAUCAGCUUGCAUAGUAUUAAGUAA,0.178 ± 0.03,0.00602 ± 0.0026,
UCCUGGAUGUCGAACGAUAGUGAUUUAGUUA,,< 0.0001,< 0.0001
UCCUGGAACAGCUUGCAUAGUAUUUAGAUUA,0.0966 ± 0.023,0.00539 ± 0.002,
UCCUGGAACUCCUUGCAUAGUAUUUAGAAA,0.162 ± 0.029,0.00313 ± 0.0019,
UCCUGCUACAGCUUGCAUAGUAUUUUCUAA,0.0874 ± 0.021,0.00646 ± 0.0026,
UCCUCCUACAGCUUGCAUAGUAAAUACAAA,0.0608 ± 0.018,0.00363 ± 0.003,
UCCUGGAUGUCCUUGCAUAGUAUUUAGAAA,0.0838 ± 0.021,0.00278 ± 0.0022,
UCCUGCUACAGCUUGCAAAGUAUUUAGAAA,0.159 ± 0.033,0.00352 ± 0.002,
UCCUCCUACAGCUUGCAUAGUAUGUUAGUUA,0.126 ± 0.022,0.00459 ± 0.0021,
